One assay has as its target T1, MoHTR1 (Magnaporthe oryzae, UniProt Q2KEJ2 20-198).
T1 sequence: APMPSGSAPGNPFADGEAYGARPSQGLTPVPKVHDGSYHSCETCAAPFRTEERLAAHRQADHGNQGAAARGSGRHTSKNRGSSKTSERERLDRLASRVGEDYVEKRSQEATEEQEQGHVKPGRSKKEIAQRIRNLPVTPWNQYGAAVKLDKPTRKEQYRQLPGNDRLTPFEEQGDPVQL
Put plainly: array; high values mean tight binding. Conditions: protein: recombinant; tags: DsRed; 6xHis (pET-32a vector); dsDNA, one strand shown.
Regarding CAATCTTC, the binding signal worked out at 27900 a.u. With AACTCCTC, the binding signal stood at 22100 a.u. As for TCCAATCC, the binding signal turned out to be 22900 a.u.

On to CCTCCACC, for which the binding signal is 23900 a.u.

With CTCCAACC, the binding signal is 14800 a.u. Still for that read-out and setting: as for CCATACAC, the figure is 14100 a.u; as for TCTCAATC, 24100 a.u; as for CTCTAATC, 21800 a.u. For the sequence CCTCCTCC, the binding signal is 21700 a.u. The same measure, in the same setting: as for CCGCCACC, the figure is 13400 a.u; as for CTTCAATC, 21100 a.u. On to CCAACTCC, for which the binding signal worked out at 20800 a.u. As for CATACTCC, the binding signal stood at 19100 a.u. On to CAATCTCC, for which the binding signal came to 20800 a.u.

For the sequence AACTCTCC, the binding signal was found to be 21600 a.u. For the sequence CCACCTCC, the binding signal was found to be 24000 a.u.

For CTAACTCC, the binding signal turned out to be 22500 a.u. In the case of TCAATCTC, the binding signal amounted to 23900 a.u.

Regarding CAATCCTC, the binding signal came to 20100 a.u.

CTCATACC: the binding signal worked out at 25600 a.u. Same read-out and setting: as for CCTCAATC, the figure is 19700 a.u.

As to CTCAACTC, the binding signal was 24700 a.u.

The target of the next assay is T2, MoHTR2 (Magnaporthe oryzae, UniProt G5EHQ6 19-110).
T2 sequence: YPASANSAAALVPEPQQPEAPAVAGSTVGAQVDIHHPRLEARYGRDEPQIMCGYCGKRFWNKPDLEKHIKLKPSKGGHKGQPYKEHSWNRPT
The assay is described as follows: array; high values mean tight binding. The note with it: protein: recombinant; tags: DsRed; 6xHis (pET-32a vector); dsDNA, one strand shown.
Consider CCGCCTCC, for which the binding signal was found to be 8800 a.u. For CCTCCACC, the binding signal was 11600 a.u.

With CCTCCTCC, the binding signal was found to be 10800 a.u. On the same count and under the same terms, as for CCACCTCC, the figure is 11800 a.u; as for CCTCCGCC, 9500 a.u; as for CATACCTC, 8490 a.u.
